Compound activity from PubChem BioAssay.
Only some compounds are listed: those with a hit (about 1.4% of all), similar ones and a draw of the others.
Vaccinia mCherry: inhibitors of vaccinia virus infection (mCherry reporter signal); Vaccinia virus mCherry reporter infection, fluorescence; Potency, µM (series often up to 36.5 µM), for inactives: at the highest dose activity change, negative = inhibition, actives largely listed as inhibitors; hit rate 0.63% among 310,000; AID 720579; calls by dose curve; tested in A549 cells; note: % is set by controls: 0 for no effect and ±100 for the full control effect; nearly all actives have a fitted effect of over 35% in size
SARS PLpro yeast: inhibitors of SARS-CoV papain-like protease in yeast. Potency, µM (series often up to 32.9 µM), for the others: at the highest dose activity, positive = growth rescue, hits mostly activators. S. cerevisiae expressing SARS-CoV PLpro, growth rescue. hit rate 0.19% among 330,000; calls by dose curve; note: 0% is about no effect; nearly all actives have a fitted effect of over 55% in size
VACV Venus inh: inhibitors of vaccinia virus (Venus reporter) | hit rate 0.46% among 330,000 | Vaccinia virus Venus reporter expression, fluorescence | Potency, µM (highest dose often 36.5 µM), without a hit: top-dose activity change, negative = inhibition, hits mostly inhibitors; calls by dose curve; tested in A549 cells; note: % is set by controls: 0 for no effect and ±100 for the full control effect; nearly all actives have a fitted effect of over 30% in size
AmpC no deterg: blocks E. coli AmpC beta-lactamase in detergent-free assay | P00811 | AmpC nitrocefin hydrolysis, absorbance 480 nm, 0.0001% Triton | Potency, µM (doses to about 57.1 µM), without a hit: at the top dose activity change, negative = inhibition, actives largely listed as inhibitors | hit rate 0.52% among 330,000;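 note: plate controls were no compound for no effect and no enzyme for full effect; nearly all actives have a fitted effect of over 20% in size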
Target sequence (P00811 whole entry, looked up): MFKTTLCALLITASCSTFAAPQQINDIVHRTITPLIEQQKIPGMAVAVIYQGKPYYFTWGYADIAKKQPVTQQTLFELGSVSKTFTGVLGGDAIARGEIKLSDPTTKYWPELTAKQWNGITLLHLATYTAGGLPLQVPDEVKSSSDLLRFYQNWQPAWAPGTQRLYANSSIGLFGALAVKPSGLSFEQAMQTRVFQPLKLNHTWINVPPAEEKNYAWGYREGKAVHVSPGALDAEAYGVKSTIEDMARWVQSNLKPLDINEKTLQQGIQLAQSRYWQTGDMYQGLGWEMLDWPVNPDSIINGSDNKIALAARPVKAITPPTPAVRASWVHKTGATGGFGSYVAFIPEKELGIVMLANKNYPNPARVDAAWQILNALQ
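20 mM phosphate pH 7.0 + 0.01% (detergent screen) or 0.0001% Triton X-100; 5.3 nM AmpC reagent; cpd preinc 15 min RT; nitrocefin (800 uM stock) to start; A480 q20 s × 4 min; Activity was normalised to no-enzyme and no-compound control wells.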
AmpC detergent: inhibitors of E. coli AmpC beta-lactamase with detergent | P00811 | AmpC hydrolysis of nitrocefin, absorbance 480 nm, 0.01% Triton | Potency, µM (series often up to 114 µM), without a hit: top-dose activity change, negative = inhibition, hits mostly inhibitors | hit rate 0.041% among 370,000 | AID 485294;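 note: 0% = no-compound wells and -100% = no-enzyme wells; nearly all actives have a fitted effect of over 25% in size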
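20 mM phosphate pH 7.0 + 0.01% (detergent screen) or 0.0001% Triton X-100; 5.3 nM AmpC reagent; cpd preinc 15 min RT; nitrocefin (800 uM stock) to start; A480 q20 s × 4 min; Activity was normalised to no-enzyme and no-compound control wells.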
AMA1-RON2 inh: AMA1-RON2 (P. falciparum) interaction inhibition | AID 720542 | AlphaScreen AMA1-biotinylated RON2 peptide binding | Potency, µM (doses to about 58.2 µM), for inactives: top-dose activity change, negative = inhibition, usual class: inhibitors | hit rate 0.2% among 360,000;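 note: 0% = vehicle wells and -100% = peptide control; nearly all actives have a fitted effect of over 45% in size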
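AMA1 (3D7) with his tag at 25 nM final met compounds first, then biotinylated RON2 peptide at 25 nM; detection used donor plus acceptor beads, 10 µg/mL apiece, read by AlphaScreen after 30 min at room temperature.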
The depositor's hits bear a star; i = inactive; ? = inconclusive; nt = not tested or not shown; [ ] = dose if it differs, or a comment. Unless noted, calls come from the whole dose curve; as a rule, active = well fitted curve in the direction sought with a large enough effect; inconclusive = small, poorly fitted or top-dose-only effect, or another doubt; inactive = no such curve, though single readings can be large; an effect the other way counts as inactive or inconclusive. Potency is the fitted concentration of half-maximal effect.

SMILES | Vaccinia mCherry | SARS PLpro yeast | VACV Venus inh | AmpC no deterg | AmpC detergent | AMA1-RON2 inh
Cc1cccc(NC(=O)CCc2ccc(N3C(N)=NC(N)=NC3(C)C)cc2)c1 | 5.6µM* | nt | ? | nt | nt | 6%
Cc1ccc(-n2cc(CN3CCC(CO)(Cc4cccc(C(F)(F)F)c4)CC3)cn2)cc1 | ? | 1% | 11µM* | 175% | 4% | -3%
COc1cc2c(cc1NC(=O)c1ccc3c(c1)OCO3)oc1ccccc12 | -9% | 1% | 5% | -29% | -6% | -2%
C#CCN(C[C@@H]1[C@@H](OC(=O)NCC2CCCCC2)[C@@H](OC(=O)NCC2CCCCC2)Cn2c(=O)ccc(=O)n21)S(=O)(=O)c1ccc(C)cc1 | ? | nt | 7.9µM* | nt | nt | 0%
CCOc1ccc(/C=C/C(=O)c2c(O)cc(C)oc2=O)cc1 | 20% | 7% | 22% | -56% | -1% | 88%
Nc1c(Cl)ncnc1N/N=C/c1cccnc1 | -14% | -4% | 6% | -14% | 4% | -12%
Cc1ccccc1OCCCCn1nnc2sc3c(c2c1=O)CCC(C)C3 (stereo not drawn) | -8% | nt | -1% | nt | 24% | nt
COc1cccc(CNC(=O)c2c(OC)cc(=O)n3c2CCN(C(=O)c2cc(C)ccc2C)CC3)c1 | -1% | nt | 0% | nt | nt | nt
O=C(Cc1ccc(S(=O)(=O)N2CCOCC2)s1)NC1CCCCC1 | -14% | -1% | -11% | -21% | -20% | -9%[11.6 µM]
Cc1ccc(S(=O)(=O)N2CCC(C(=O)Nc3ccccc3N3CCCCC3)CC2)cc1 | -18% | 2% | -1% | -19% | 32µM* | -8%
O=C(NCCc1csc(-c2cccnc2)n1)c1cccc2ccccc12 | 0% | -9% | -13% | -15% | ? | -2%
Cc1ccc(OCC(O)CNC2CCCC2)c(C)c1 (stereo not drawn) | nt | -3% | nt | -25% | ? | -3%
S=c1[nH]nc(COc2ccccc2)n1/N=C/C=C/c1ccco1 | -2%[7.34 µM] | -1% | -7%[7.34 µM] | 16µM* | -1% | 45%
O=C(O)COc1ccc(/C=N/n2c(COc3ccccc3)nc3ccccc3c2=O)cc1 | 21% | 7% | -11% | -29% | -1% | -24%
COc1ccc(N2CCN(C(=O)CCC(=O)N3CCOc4ccc(Cl)cc43)CC2)cc1 | 14µM* | -7% | ? | 176% | -11% | -18%
Oc1cc2c(cc1CN1CCN(c3ccccc3)CC1)CCC2 | nt | 2% | nt | -24% | -15% | 28%
CCCS(=O)(=O)NCc1c(C)ncc2c1CCN(C(=O)/C=C/c1ccccc1)C2 | -16% | nt | -7% | nt | nt | nt
O=S(=O)(NCCn1ccc2ccccc21)c1ccccc1 | 36% | -10% | 2% | 25µM* | -14% | -2%
N#C/C(=N\Nc1cccc([N+](=O)[O-])c1)C(=O)c1ccc(Br)cc1 | 1.8µM* | -3% | ? | ? | -7% | -11%
COc1cc2nc(N3CCCN(C)CC3)nc(N)c2cc1OC | -19% | nt | -16% | nt | nt | nt
CCCn1nc(C(=O)Nc2cc(S(=O)(=O)Nc3ccc(OC)cc3)ccc2O)c2ccccc2c1=O | -10% | 9% | -14% | 1.6µM* | nt | 33%
COC(=O)c1c(OCC2CCCN(C)C2)cc(=O)n2c1CCN(Cc1ccc(OC)c(O)c1)CC2 (stereo not drawn) | -1% | nt | -3% | nt | nt | nt
C=C1CCC[C@]2(C)C[C@H]3OC(=O)C(CN4CCCCC4CO)[C@H]3CC12 (stereo partly drawn) | 3.2µM* | -1% | 2.5µM* | -10% | 7% | 9%
CNC(=S)N/N=C/c1cc(C)ccc1C | nt | 7% | nt | -35% | 0% | 82%
C=C(CC[C@]12OC(C(=O)O)C(O)(C(=O)O)C(C(=O)O)(O1)C(OC(=O)/C=C/[C@@H](C)C[C@@H](C)CC)C2O)[C@@H](OC(C)=O)[C@H](C)Cc1ccccc1 (stereo partly drawn) | -2% | nt | -14% | nt | nt | nt
SMILES | Vaccinia mCherry | SARS PLpro yeast | VACV Venus inh | AmpC no deterg | AmpC detergent | AMA1-RON2 inh
CCCN1CNc2c(c(=O)[nH]c(=S)n2CCc2cc(Cl)ccc2Cl)C1 | -9% | nt | -24% | nt | nt | nt
CCN(CC)CCCn1c(=S)[nH]c2cc(Cl)ccc2c1=O | nt | 0% | nt | 28µM* | ? | -1%
O=C(Nc1ccc(Cl)c(Cl)c1)Nc1ccc(N2CCCC2)c(S(=O)(=O)Nc2ccccc2Cl)c1 | 13µM* | 2% | 11µM* | -57% | -12% | -2%
Cc1c(C(=O)N(C)c2cccc(C(F)(F)F)c2)sc2nc3n(c(=O)c12)CCCCC3 | -4%[7.34 µM] | nt | -6%[7.34 µM] | nt | 17% | nt
N=c1c2c(-c3ccccc3)c(-c3ccccc3)n(Cc3ccccc3)c2ncn1CCCn1ccnc1 | nt | 4% | 14µM* | 141% | -3% | -21%
COCCCn1c(C(=O)Nc2ccc3c(c2)OCO3)cc2c(=O)n3cccc(C)c3nc21 | ? | nt | 5µM* | nt | nt | -13%
CC(=O)N(C(C)=O)c1ncc2c([nH]c3ccccc32)c1C#N | 11µM* | 1% | ? | -3% | -7% | -5%
Fc1ccccc1N1CCN(c2nnc(C(F)(F)F)c3nnn(Cc4ccccc4)c23)CC1 | -7% | nt | -15% | nt | 1% | nt
CS(=O)(=O)Nc1cccc(NC(=O)C2Cc3c(-c4cccc(F)c4)ccnc3O2)c1 (stereo not drawn) | 8.9µM* | nt | 10µM* | nt | nt | 33%
COc1ccccc1NC(=O)NCCCl | 10µM* | 12% | 10µM* | -27% | 0% | -4%
CC(C)n1c(=O)c(C=Nc2ccc(S(N)(=O)=O)cc2)c(O)n(Cc2ccco2)c1=O | i | -14% | -2% | 22µM* | -9% | 0%
Cc1sc2nc(CN(Cc3cccs3)C(=O)NC3CCCCC3)[nH]c(=O)c2c1C | -28% | -10% | ? | -9% | 35µM* | -11%
O=C(Nc1ccccc1)c1cc(-n2cnnc2)ccc1Cl | nt | 10µM* | nt | -14% | 9% | 5%
Cc1ccc2c(c1)CN(CCNC(=O)C(C)Oc1ccccc1)CC(C)O2 (stereo not drawn) | -13% | nt | -3% | nt | nt | nt
CCCc1sc(N/N=C/c2ccccn2)nc1-c1ccc(F)cc1 | 11µM* | -32% | ? | 17% | 1% | -12%
CC(C)C1C(=O)N(Cc2cn(CCC3OCCO3)nn2)CCS(=O)(=O)N1Cc1ccc(-c2cccc(N(C)C)c2)cc1 (stereo not drawn) | -20% | nt | -28% | nt | nt | 18µM*
NS(=O)(=O)c1cccc(NC(=O)c2cc(-c3cccs3)nc3ccccc23)c1 | nt | 1% | nt | 18µM* | 10% | -10%
CN1CCN(c2nc3c(c(=O)n(C)c(=O)n3C)n2Cc2ccccc2)CC1 | nt | 3% | nt | -16% | ? | 6%
Cc1ccc(-c2nc3cccc(C)n3c2Nc2ccc(F)cc2)o1 | -18% | nt | -11% | nt | nt | nt
CCOP(=O)(Nc1ccc2c(c1)C(=NNC(N)=S)c1ccccc1-2)OCC | 11µM* | nt | ? | nt | nt | -6%
N#CCC(=N)N1CCN(c2ccccc2Cl)CC1 | nt | -5% | -23% | 0.32µM* | 4% | -2%
CC(C)CC(NC(=O)C(Cc1ccc(OCc2ccccc2)cc1)NC(=O)OC(C)(C)C)C(N)=O (stereo not drawn) | -6% | 5% | 2% | 7.1µM* | 3% | 20%
